Test [1] is described as follows: ACEA_ER_80hr: ACEA Biosciences xCELLigence Real-Time Cell Analysis on Estrogen Receptor Agonism for Proliferation (AID 2282667; active = hit-call score of the fitted dose curve at least 0.9, where 1 is the maximum). As to conditions: T47D proliferation, impedance (xCELLigence), 80 h. In outline:
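Real-time electrical impedance tracked growth of the human breast line T47D, with the 80 h post-dosing value used. Dosing spanned eight 1:4 steps down from a 100 uM final top concentration, run in duplicate.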

Test [2] in a line: APR_HepG2_CellCycleArrest_24hr: Apredica 24-hour HepG2 Assay for Cell Cycle Arrest (AID 2282905).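 Note: cell cycle arrest scored as ratio of 2N to 4N nuclear DNA content.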 The conditions noted are these: imaging, actives raise or lower the signal. In outline:
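HepG2 cells were exposed to compounds at 0.39–200 uM (ten concentrations, duplicate) in 0.5% v/v DMSO for 24 hr. After formaldehyde fixation and Triton permeabilization, Hoechst 33342-stained nuclei were imaged at 20x; DNA content was quantified, with bidirectional fitting against DMSO.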

Test [3] in a line: APR_HepG2_NuclearSize_24hr: Apredica 24-hour HepG2 Assay for Nuclear Size (AID 2282907). As to conditions: high-content imaging, actives raise or lower the signal. In outline: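 HepG2 human liver cells were exposed for 24 hr to compounds at 0.39–200 uM (ten concentrations, duplicate) in 0.5% v/v DMSO. They were then formaldehyde-fixed, Triton-permeabilized and Hoechst 33342-stained, and nuclear diameter was imaged at 20x. Bidirectional fits were made against DMSO.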

Test [4] is described as follows: APR_HepG2_CellLoss_24hr: Apredica 24-hour HepG2 Assay for Cell Loss (AID 2282908).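 For AC50: fit in both directions so a hit may be cell loss or gain.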 The conditions noted are these: high-content imaging. In outline:
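Compounds were tested at 0.39–200 uM in duplicate with 0.5% v/v DMSO final. Cells were then fixed in 3.7% formaldehyde, Hoechst 33342 nuclei were imaged at 20x by HCS, and cell number was fitted bidirectionally against DMSO.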

Test [5] is described as follows: APR_HepG2_MicrotubuleCSK_24hr: Apredica 24-hour HepG2 Assay for Microtubule CSK Stabilty (AID 2282909). As to conditions: HepG2 microtubule cytoskeleton imaging, actives raise or lower the signal. An outline of the steps:
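HepG2 cells exposed 24 h to compounds at 0.39–200 uM (duplicate, 0.5% v/v DMSO final), then fixed, permeabilized and immunostained for alpha-tubulin with Hoechst 33342. Cytoskeleton imaged at 20x; bidirectional fit versus DMSO baseline.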

The nature of test [6]: APR_HepG2_MitoticArrest_24hr: Apredica 24-hour HepG2 Assay for Mitotic Arrest (AID 2282910). As to conditions: high-content imaging, actives raise or lower the signal. In outline:
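HepG2 cells, 24 h exposure at 0.39-200 uM (10 concentrations, duplicate, 0.5% DMSO). Fixed, stained for phospho-histone H3 with Hoechst; imaged by high-content microscopy, bidirectional fit versus DMSO.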

Test [7] is described as follows: APR_HepG2_MitoMembPot_24hr: Apredica 24-hour HepG2 Assay for Mitochondrial Membrane Potential (AID 2282911). As to conditions: imaging, actives raise or lower the signal. An outline of the steps: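 Cells are dosed for 24 hr across 0.39 to 200 uM with solvent held at 0.5% DMSO. They are then stained with 250 nM MitoTracker Red CMXRos for 30 min, fixed in 3.7% formaldehyde and imaged.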

Test [8] is described as follows: APR_HepG2_p53Act_24hr: Apredica 24-hour HepG2 Assay for p53 Activation (AID 2282913).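 Note: p53 protein immunofluorescence averaged per cell in HepG2 with Hoechst nuclei.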 As to conditions: high-content imaging, actives raise or lower the signal. In outline: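 Human HepG2 liver cells; 24 hr cpd treatment, 0.39–200 uM, 0.5% DMSO final. Fixed in 3.7% formaldehyde, permeabilized with 0.5% Triton X-100, stained with anti-p53/Cy5 plus Hoechst 33342. Six images per well at 20x; gain or loss vs DMSO.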

Test [9] can be described thus: APR_HepG2_CellCycleArrest_72hr: Apredica 72-hour HepG2 Assay for Cell Cycle Arrest (AID 2282914). The conditions noted are these: high-content imaging, actives raise or lower the signal. An outline of the steps:
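Read-out is Hoechst-stained nuclear DNA content measured by automated fluorescence imaging (20x, six images per well), fitted in both directions relative to DMSO. Human HepG2 liver cells received 0.39–200 uM compound for 72 hr at 0.5% v/v DMSO.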

The nature of test [10]: APR_HepG2_CellLoss_72hr: Apredica 72-hour HepG2 Assay for Cell Loss (AID 2282915). As to conditions: high-content imaging. In outline:
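HepG2 cells exposed 72 h to compound at 0.39–200 uM (10 concentrations, duplicate) in 0.5% DMSO. Fixed with 3.7% formaldehyde and Hoechst 33342-stained. Imaged at 20x; nuclear count gives cell number, fitted bidirectionally versus DMSO.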

Test [11] in a line: APR_HepG2_P-H2AX_72hr: Apredica 72-hour HepG2 Assay for H2AX Phosphorylation (AID 2282916).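 Note: phospho-histone H2A.x immunostain intensity per cell marking DNA damage.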 The conditions noted are these: imaging, actives raise or lower the signal. In outline:
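HepG2 human liver cells were exposed for 72 hr to compounds at 0.39–200 uM (10 concentrations, duplicate per plate) in 0.5% v/v DMSO. Fixed, permeabilized cells were immunolabeled for phospho-histone H2A.x with Hoechst 33342 and imaged by HCS fluorescence; bidirectional fit versus DMSO.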

A short description of test [12]: APR_HepG2_MitoMembPot_72hr: Apredica 72-hour HepG2 Assay for Mitochondrial Membrane Potential (AID 2282917). As to conditions: imaging, actives raise or lower the signal. In outline: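 HepG2 cells dosed 72 hr with compound at 0.39–200 uM in duplicate, 0.5% v/v DMSO final. Mitochondria stained with 250 nM MitoTracker Red CMXRos for 30 min before formaldehyde fixation, imaged by high-content fluorescence; bidirectional fit versus DMSO.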

Test [13] can be described thus: APR_HepG2_MicrotubuleCSK_72hr: Apredica 72-hour HepG2 Assay for Microtubule CSK Stabilty (AID 2282919). As to conditions: HepG2 microtubule cytoskeleton, high-content imaging, actives raise or lower the signal. An outline of the steps:
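HepG2 cells were exposed 72 hr to compound at 0.39–200 uM in duplicate (0.5% DMSO final), then fixed and permeabilized. Alpha-tubulin immunofluorescence was imaged by high-content microscopy, with bidirectional fitting against DMSO and taxol as positive control.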

A short description of test [14]: APR_HepG2_P-H2AX_24hr: Apredica 24-hour HepG2 Assay for H2AX Phosphorylation (AID 2282920). The conditions noted are these: high-content imaging, actives raise or lower the signal. An outline of the steps: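 HepG2, 24 hr, cpd 0.39–200 uM (10 conc, duplicate), DMSO 0.5% v/v final. Fix 3.7% formaldehyde, Triton X-100 permeabilize, anti-phospho-H2A.x 1:200 + Hoechst 2 ug/mL. Imaged, bidirectional fit vs DMSO.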

Test [15] is described as follows: APR_HepG2_StressKinase_72hr: Apredica 72-hour HepG2 Assay for Stress Kinase (AID 2282921). As to conditions: HepG2 stress kinase (phospho-c-Jun) imaging, actives raise or lower the signal. An outline of the steps: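 Cells were exposed for 72 h to ten concentrations (0.39–200 uM, duplicate) at 0.5% v/v DMSO final, then fixed with 3.7% formaldehyde, permeabilized and immunostained for phospho-c-Jun (Cy3 secondary) with Hoechst nuclear counterstain.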

The nature of test [16]: APR_HepG2_StressKinase_24hr: Apredica 24-hour HepG2 Assay for Stress Kinase (AID 2282922). As to conditions: HepG2 stress kinase (phospho-c-Jun) imaging, actives raise or lower the signal. In outline: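 HepG2 cells exposed 24 h to 0.39–200 uM compound in duplicate (0.5% v/v DMSO final). Cells fixed in 3.7% formaldehyde, permeabilized and immunostained for phospho-c-Jun; read by high-content fluorescence imaging, fitted bidirectionally against DMSO.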

Test [17] in a line: APR_HepG2_p53Act_72hr: Apredica 72-hour HepG2 Assay for p53 Activation (AID 2282923).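 Note: average cellular p53 protein immunofluorescence intensity in HepG2 cells.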 The conditions noted are these: high-content imaging, actives raise or lower the signal. An outline of the steps: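 Cells were dosed for 72 hr with compounds at 0.39–200 uM in duplicate (final DMSO 0.5% v/v), then fixed in 3.7% formaldehyde, permeabilized with Triton X-100 and immunostained for p53 (Cy5) with Hoechst 33342 nuclear counterstain.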

SMILES strings stand for the structures. Results filed as inconclusive are left out. Calls of active or inactive are those of the source. Rule for the calls, unless noted: active = hit-call score of the fitted dose curve at least 0.9, where 1 is the maximum; inactive = score below 0.9.

As for `O=[N+]([O-])c1ccccc1`, the molecule was called inactive in [1], in test [2], in [3], in test [4], in test [5] and in test [6]. The molecule was called inactive in [7], in test [8], in test [9], in [10], in test [11] and in test [12]. For the same molecule, the outcome in [13], in test [14], in test [15], in [16] and in test [17] was inactive.

One may read the AC50 as the concentration giving half of the maximal activity seen. For the molecule `CCCN(CCC)c1c([N+](=O)[O-])cc(C(C)C)cc1[N+](=O)[O-]`, the molecule was called inactive in test [1], in test [3], in test [5], in [6], in test [14] and in [15]. For the same molecule, in test [16], the molecule was called inactive. The AC50 in test [2] was 49 µM (active); in test [4] it was 32.6 µM (active); in test [7] it was 55.2 µM (active); in [8] it was 52.9 µM (active); in [9], 35.4 µM (active); in [10] it was 43.1 µM (active). The AC50 in test [11] was 52.1 µM (active); in test [12], 46.9 µM (active); in test [13] it was 41.2 µM (active); in test [17], 44.1 µM (active).

With `CCCCN(CCCC)SN(C)C(=O)Oc1cccc2c1OC(C)(C)C2`, the molecule was called inactive in test [1], in test [3], in test [5], in test [7], in test [12] and in test [15]. In [16], the outcome was inactive. Also, the AC50 is 48.4 µM (active) in test [2]; 98 µM (active) in test [4]; 79.2 µM (active) in test [6]; 23.3 µM (active) in test [9]; 56.8 µM (active) in test [10]; 59.9 µM (active) in [11]. Further, the AC50 in test [13] is 97.1 µM (active); in [14], 66.8 µM (active).

For the molecule `CCOP(=S)(OCC)SCSCC`, the half-maximal activity concentration (AC50) is 19.7 µM (active) in [1], 114 µM (active) in [2], 111 µM (active) in test [9] and 107 µM (active) in test [14]. Also, the call in test [3], in test [4], in [5], in [6], in test [7] and in test [10] was inactive. Moreover, the result in [11], in test [12], in test [13], in test [15] and in test [16] was inactive.

Turning to `O=[N+]([O-])c1ccc(Cl)c(Cl)c1`, the outcome in test [1], in test [2], in test [3], in [4], in test [5] and in test [6] was inactive. Moreover, the molecule was called inactive in [7], in [9], in test [10], in test [11], in test [12] and in test [13]. The call in [14], in test [15] and in test [16] was inactive.

On to `O=P(Oc1ccccc1)(Oc1ccccc1)Oc1ccccc1`, for which the molecule was classed as inactive in test [1], in [3], in test [7], in [12], in test [15] and in test [16]. The AC50 is 83.5 µM (active) in test [2]; 63.2 µM (active) in test [4]; 83 µM (active) in test [5]; 67.5 µM (active) in [6]; 67.6 µM (active) in test [8]; 75.5 µM (active) in [9]. Further, the AC50 in test [10] is 63.2 µM (active); in test [11], 66.4 µM (active); in [13], 79.4 µM (active); in [14], 70.9 µM (active); in [17] it was 68.3 µM (active).

As for `OCC1CO1` (configuration not stated), the molecule was called inactive in test [1], in test [2], in test [3], in test [4], in [5] and in [6]. In addition, the result in [7], in [8], in test [9], in test [10], in test [11] and in test [12] was inactive. Besides, the call in test [13], in test [14], in test [15], in test [16] and in [17] was inactive.

For the molecule `CSC(C)(C)C=NO`, the result in test [1], in test [2], in test [3], in [4], in [5] and in test [6] was inactive. Also, the result in test [7], in test [9], in [10], in test [11], in test [12] and in test [13] was inactive. Also, the molecule was classed as inactive in test [14], in test [15] and in test [16].

As to `O=P1(N(CCCl)CCCl)NCCCO1` (configuration not stated), the AC50 in test [1] was 3.97 µM (active). Besides, the outcome in test [2], in test [3], in test [4], in [5], in test [6] and in [7] was inactive. The call in test [8], in test [9], in test [10], in test [11], in test [12] and in [13] was inactive. Besides, the molecule was classed as inactive in test [14], in test [15], in test [16] and in test [17].

Consider `Nc1ccc(Cl)cc1`, for which the result in test [1], in test [2], in test [3], in test [4], in test [5] and in test [6] was inactive. Further, the outcome in test [7], in test [8], in test [9], in test [10], in test [11] and in [12] was inactive. In addition, the molecule was called inactive in [13], in test [14], in [15], in [16] and in test [17].

Consider `CC(Cl)(Cl)C(=O)O`, for which the result in test [1], in test [2], in test [3], in [4], in test [5] and in test [6] was inactive. Further, the molecule was classed as inactive in [7], in [9], in test [10], in test [11], in test [12] and in test [13]. The molecule was called inactive in test [14], in [15] and in test [16].

The values above are taken from PubChem BioAssay (EPA / NIEHS).
